Measurements taken from PubChem BioAssay (NCATS).
Results filed as inconclusive are left out. Where a call stands in place of a potency, no number is given. The source made the active and inactive calls. The call rests on the fitted dose curve; in most records, active means well fitted curve in the direction sought with a large enough effect; inconclusive means small, poorly fitted or top-dose-only effect, or another doubt; inactive means no such curve, though single readings can be large; an effect the other way counts as inactive or inconclusive.

Assays:
[1] = molecular target: Cytochrome P450 3A4 (Homo sapiens) (UniProt P08684); assay: qHTS Assay for Inhibitors and Substrates of Cytochrome P450 3A4 (AID 884); further: nearly all actives have a fitted effect of over 50% in size; further: potency means the concentration at half of the fitted maximal effect
Sequence of Cytochrome P450 3A4 (Homo sapiens) (P08684 whole entry, looked up): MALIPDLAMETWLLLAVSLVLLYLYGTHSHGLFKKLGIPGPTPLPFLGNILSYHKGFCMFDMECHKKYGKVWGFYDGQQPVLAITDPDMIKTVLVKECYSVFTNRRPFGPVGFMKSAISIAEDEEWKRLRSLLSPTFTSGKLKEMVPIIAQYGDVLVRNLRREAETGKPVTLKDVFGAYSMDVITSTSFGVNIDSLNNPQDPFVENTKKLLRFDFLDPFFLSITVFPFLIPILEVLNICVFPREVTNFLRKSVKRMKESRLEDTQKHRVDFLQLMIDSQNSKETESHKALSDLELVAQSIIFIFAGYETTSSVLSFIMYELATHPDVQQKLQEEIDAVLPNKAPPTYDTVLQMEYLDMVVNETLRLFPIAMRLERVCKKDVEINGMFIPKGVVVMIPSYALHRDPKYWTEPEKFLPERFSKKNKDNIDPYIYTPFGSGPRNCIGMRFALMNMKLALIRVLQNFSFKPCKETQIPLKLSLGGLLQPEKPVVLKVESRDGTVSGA
In short: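 20 nM human CYP3A4 with 25 uM Luciferin-PPXE (at KM) in 200 mM KPO4, preincubated 10 min with compound; NADPH regeneration started a 60 min RT reaction. Luciferin detected by luminescence, normalized to 57 uM ketoconazole as full inhibition.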

[2] = molecular target: Cytochrome P450 3A4 (Homo sapiens) (UniProt P08684); assay: qHTS Assay for Activators of Cytochrome P450 3A4 (AID 885); further: nearly all actives have a fitted effect of over 65% in size
In short: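 Human CYP3A4 (20 nM) with Luciferin-PPXE at 25 uM (its KM) in 200 mM KPO4; 10 min compound preincubation, then NADPH regeneration and 60 min reaction at RT. Luciferin read by luminescence; normalized to 57 uM ketoconazole full inhibition.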

[3] = molecular target: Ubiquitin carboxyl-terminal hydrolase 1 (Homo sapiens) (UniProt O94782); assay: Inhibitors of USP1/UAF1: Pilot qHTS (AID 504865); further: nearly all actives have a fitted effect of over 35% in size; further: potency means the concentration at half of the fitted maximal effect
Sequence of Ubiquitin carboxyl-terminal hydrolase 1 (Homo sapiens) (O94782 whole entry, looked up): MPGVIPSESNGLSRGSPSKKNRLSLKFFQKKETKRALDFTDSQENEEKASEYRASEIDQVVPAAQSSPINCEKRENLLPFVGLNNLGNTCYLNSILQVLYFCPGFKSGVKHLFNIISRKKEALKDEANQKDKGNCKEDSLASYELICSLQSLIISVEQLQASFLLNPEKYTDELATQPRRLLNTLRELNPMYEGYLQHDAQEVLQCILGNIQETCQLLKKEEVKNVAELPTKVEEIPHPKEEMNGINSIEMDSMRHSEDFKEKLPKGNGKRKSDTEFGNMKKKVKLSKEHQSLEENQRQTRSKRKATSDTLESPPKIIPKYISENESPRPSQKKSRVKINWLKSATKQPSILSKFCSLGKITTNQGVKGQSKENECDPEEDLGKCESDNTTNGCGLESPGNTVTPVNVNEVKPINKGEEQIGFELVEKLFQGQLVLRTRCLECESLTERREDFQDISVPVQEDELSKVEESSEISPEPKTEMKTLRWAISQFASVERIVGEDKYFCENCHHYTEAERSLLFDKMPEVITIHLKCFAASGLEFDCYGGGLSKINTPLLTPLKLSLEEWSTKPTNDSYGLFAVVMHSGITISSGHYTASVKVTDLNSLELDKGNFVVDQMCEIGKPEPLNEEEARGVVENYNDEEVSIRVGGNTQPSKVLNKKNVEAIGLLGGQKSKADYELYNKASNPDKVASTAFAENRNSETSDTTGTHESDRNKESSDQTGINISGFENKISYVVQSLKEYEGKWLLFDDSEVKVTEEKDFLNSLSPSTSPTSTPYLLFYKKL
In short: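 Deubiquitinase activity followed as kinetic rhodamine fluorescence release from 150 nM Ub-Rho. 1 nM USP1/UAF1 with compound, after 15 min room-temperature preincubation, in HEPES pH 7.8 buffer containing TCEP, EDTA, BSA and Tween-20.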

[4] = Confirmation and Secondary Assay for Modulators of Hemoglobin Beta Chain Splicing at IVS2 654 locus (AID 910);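 further: HeLa cells stably carrying EGFP split by mutant beta-globin IVS2-654 intron; per-well total GFP intensity by laser scanning cytometry after 2-day treatment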
In short: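 Readout: per-well total peak green fluorescence (488 nm ex, 500–520 nm em) from objects 5–250 µm, reflecting correct splicing of an EGFP-654 reporter. Compounds were applied for 2 days at 37 °C to overnight-plated HeLa EGFP-654 cells; controls were DMSO and 500 nM IVS2-654 PNA.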

[5] = Confirmation and Secondary Assay for Modulators of Hemoglobin Beta Chain Splicing at IVS2 705 locus (AID 930);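 further: HeLa cells stably expressing the EGFP-705 splicing reporter; GFP fluorescence per well restored by corrected splicing of the IVS2-705 intron in EGFP; series mostly up to about 46 µM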
In short: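 Secondary splice-site specificity test uses HeLa expressing CMV-driven EGFP interrupted by IVS2-705; cells were treated 2 days at 37C with 500 nM antisense PNA as positive control.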

| Compound | Potency [1] | Potency [2] | Potency [3] | outcome [4] | outcome [5] |
| --- | --- | --- | --- | --- | --- |
| COc1ccc(-c2cc(=O)c3c(OC(C)=O)cc(OC(C)=O)cc3o2)cc1 | 25.1 µM (active) | inactive | inactive |  |  |
| COC(=O)CC1C(C)(C)C(=O)C2CC3C4=CC(=O)OC(c5ccoc5)[C@]4(C)CCC3[C@@]1(C)C2=O (some centres not stated) | 7.94 µM (active) | inactive | inactive | inactive | inactive |
| NC(Cc1cnc[nH]1)C(=O)Nc1ccc2ccccc2c1 (configuration not stated) | 2.51 µM (active) | inactive | inactive |  | inactive |
| CC(=O)OC1CC2C(C)(C)C(=O)CC[C@]2(C)C2CC[C@]3(C)C(=CC(=O)OC3c3ccoc3)[C@]12C (some centres not stated) | 6.31 µM (active) | inactive | inactive | inactive | inactive |
| COc1cc(OC)c2c(=O)c(-c3ccccc3)coc2c1 | 15.8 µM (active) | inactive | inactive | inactive | inactive |
| C[C@@]12CCC(OC(=O)c3ccccc3)CC1CCc1ccccc12 (some centres not stated) | inactive |  | inactive | inactive |  |
| c1ccc(-c2csc(-c3nc4ccccc4[nH]3)n2)cc1 | 1.26 µM (active) | inactive | 22.4 µM (active) |  |  |
| CN(N=O)C(=O)N[C@H]1C(O)C(O)C(CO)O[C@@H]1O (some centres not stated) | inactive |  | inactive | inactive | inactive |
| O=c1cc(-c2ccc(O)cc2)oc2cccc(O)c12 | 0.794 µM (active) | inactive | inactive |  |  |
| Nc1ncnc2c1nc(Br)n2C1OC(CO)C(O)C1O (configuration not stated) | inactive |  | inactive | inactive |  |
| Cc1csc(-c2nc3ccccc3n2C)n1 | 31.6 µM (active) | inactive | inactive |  |  |
| COc1c2ccoc2cc2oc(C)cc(=O)c12 | 3.16 µM (active) |  | inactive | inactive | inactive |
| COC(=O)c1c(C)cc(O)cc1O |  | inactive | inactive | inactive |  |
| Cc1cc(O)cc(=O)o1 |  | inactive | inactive | inactive | inactive |
| Cn1c(=O)[nH]c(=O)c2[nH]cnc21 | inactive |  | inactive |  | inactive |
| Nc1nc(=O)n(C2OC(CO)C(O)C2O)cc1Cl (configuration not stated) | inactive |  | inactive |  | inactive |

| Compound | Potency [1] | Potency [2] | Potency [3] | outcome [4] | outcome [5] |
| --- | --- | --- | --- | --- | --- |
| CO[C@@]1(NC(=O)Cc2cccs2)C(=O)N2C(C(=O)O)=C(COC(N)=O)CSC21 (some centres not stated) | inactive |  | inactive |  | inactive |
| Cc1cc(=O)oc2cc(O)c(O)cc12 |  | inactive | inactive | inactive | inactive |
| COc1cc(OC)c2c(=O)c(-c3ccccc3)c(C)oc2c1OC |  | inactive | inactive | inactive | inactive |
| COc1ccc2c(=O)c(-c3ccccc3)coc2c1 |  | inactive | inactive |  |  |
| CC1CC2C(C(O)C[C@]3(C)C2CC[C@]3(O)C(=O)CO)[C@]2(C)C=CC(=O)C=C12 (some centres not stated) |  | inactive | inactive | inactive |  |
| COc1cc2ccc(=O)oc2c(OC)c1OC | inactive |  | inactive |  | inactive |
| O=c1c(-c2ccc(O)cc2)coc2c(C3OC(CO)C(O)C(O)C3O)c(O)ccc12 (configuration not stated) | inactive |  | inactive |  | inactive |
| COC1=CC(=O)C=C(OC)C1=O |  | inactive | inactive | inactive | inactive |
| CC1CC2C3CCC4=CC(=O)C=C[C@@]4(C)[C@]3(F)C(O)C[C@]2(C)[C@]1(O)C(=O)COP(=O)(O)O (some centres not stated) |  | inactive | inactive | inactive |  |
| C=C1C([C@@]2(C)C(OC(C)=O)CC(=O)O[C@@](C)(COC(C)=O)C2CC(=O)OC)C(OC=O)C(OC(=O)C(O)C(C)CC)[C@]2(C)C(c3ccoc3)CC(=O)C12O (some centres not stated) |  | inactive | inactive |  |  |
| Oc1ccc2c(c1)OCC1c3cc4c(cc3OC21)OCO4 (configuration not stated) |  | inactive | inactive | inactive | inactive |
| CCC1OC(=O)C(C)[C@@H](O[C@H]2C[C@@](C)(OC)C(O)C(C)O2)C(C)[C@@H](O[C@@H]2OC(C)CC(N(C)C)C2O)[C@@](C)(O)CC(C)C2NC(COCCOC)O[C@H](C2C)[C@@]1(C)O (some centres not stated) | inactive |  | inactive |  | inactive |
| NC1C(O)OC(CO)[C@@H](O)[C@@H]1O[C@H]1O[C@@H](C(=O)O)C(O)C(O)C1O (some centres not stated) | inactive |  | inactive |  | inactive |
| O=C1OC(C(O)CO)C(O)=C1O (configuration not stated) | inactive |  | inactive |  | inactive |
| COc1ccc(-c2c(O)c3c(OC)c4c(cc3oc2=O)OC(C)(C)CC4)cc1 |  | inactive | inactive | inactive |  |
| COc1cccc2oc(-c3ccccc3)cc(=O)c12 |  | inactive | inactive |  |  |
